PubChem BioAssay (NCI)
This is part of a sample that, as a whole, favours compounds with a hit. Of some 83,000 tested, about 20% had one in any assay.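 Compound tested at a single concentration for 48 hours in 96-well plates; a percent growth value below 10 was scored as active.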 Activity calls are given as the source filed them.

Experiments:
Assay in all cases: NCI-60 one-dose screen, 48 h (100 = growth as untreated, 0 = no growth, -100 = all killed)
NCI-H23 lung = conditions: 10 µM unless noted
NCI-H226 lung = conditions: 10 µM unless noted
NCI-H322M lung = conditions: 10 µM unless noted
HOP-62 NSCLC = conditions: 10 µM unless noted
NCI-H460 lung = conditions: 10 µM unless noted
HOP-92 NSCLC = conditions: 10 µM
NCI-H522 lung = conditions: 10 µM unless noted
A549/ATCC NSCLC = conditions: 10 µM unless noted
786-0 renal = conditions: 10 µM unless noted
COLO 205 colon = conditions: 10 µM unless noted
DU-145 prostate = conditions: 10 µM unless noted
K-562 leukemia = conditions: 10 µM unless noted
MALME-3M melanoma = conditions: 10 µM unless noted
MDA-MB-231 breast = conditions: 10 µM unless noted
SF-268 CNS = conditions: 10 µM unless noted
SF-295 CNS = conditions: 10 µM unless noted
SF-539 CNS = conditions: 10 µM unless noted
UACC-257 melanoma = conditions: 10 µM unless noted
RXF 393 renal = conditions: 10 µM unless noted

Measured: growth

CCCCCc1ccc(S(=O)(=O)Nc2cc(-c3csc(NC(=O)CN4CCN(C)CC4)n3)ccc2OC)cc1
inactive: NCI-H23 lung 49.8% | NCI-H226 lung 74.6% | HOP-62 NSCLC 60.3% | HOP-92 NSCLC 22.1% | A549/ATCC NSCLC 15.1% | DU-145 prostate 22.1%
active: NCI-H322M lung 5.27% | NCI-H460 lung -61.5% | NCI-H522 lung -51.9% | 786-0 renal -75% | COLO 205 colon -57.6% | K-562 leukemia -27.9% | MALME-3M melanoma -84.6% | MDA-MB-231 breast -38.1% | SF-268 CNS -24.5% | SF-295 CNS -68.2% | SF-539 CNS -80.8% | UACC-257 melanoma -49.2%

Cc1ccc2c(c1)Oc1nc(N)c(C#N)c(N)c1C2Sc1ccc(F)cc1 (stereo not drawn)
active: NCI-H23 lung -88.2% | NCI-H226 lung -50.6% | NCI-H322M lung -98.7% | HOP-62 NSCLC -86.3% | NCI-H460 lung -50.4% | HOP-92 NSCLC -93.6% | NCI-H522 lung -58.1% | A549/ATCC NSCLC -82.2% | 786-0 renal -97.3% | COLO 205 colon -49.7% | DU-145 prostate -98.9% | K-562 leukemia -13.6% | MALME-3M melanoma -91.9% | MDA-MB-231 breast -92.5% | SF-268 CNS -81.6% | SF-295 CNS -96.9% | SF-539 CNS -99% | UACC-257 melanoma -94.4%

CC/C(=C/c1cc(OC)ccc1O)c1ccc2cc(OC)ccc2[o+]1
inactive: NCI-H23 lung 64.2% | NCI-H226 lung 78% | NCI-H322M lung 84.2% | HOP-62 NSCLC 69.8% | NCI-H460 lung 33.6% | HOP-92 NSCLC 71% | NCI-H522 lung 24.2% | A549/ATCC NSCLC 58.3% | 786-0 renal 65.9% | COLO 205 colon 56.1% | DU-145 prostate 68.6% | K-562 leukemia 20.3% | MALME-3M melanoma 53.1% | MDA-MB-231 breast 66.2% | SF-268 CNS 61.6% | SF-295 CNS 52.2% | SF-539 CNS 52.7% | UACC-257 melanoma 65.6%

O=C(NCCN1CCCC1)c1ccc(-c2nc3ccc4[nH]ncc4c3c3c2CCCC3)cc1
active: NCI-H23 lung -14.8% | NCI-H322M lung 3.73% | NCI-H460 lung -5.93% | HOP-92 NSCLC -15.4% | NCI-H522 lung -29.2% | A549/ATCC NSCLC 6.08% | 786-0 renal 6.43% | COLO 205 colon -14.8% | DU-145 prostate 6.08% | K-562 leukemia 0.479% | MALME-3M melanoma -2.3% | MDA-MB-231 breast -2.53% | SF-268 CNS -11.3% | SF-295 CNS 3.28% | SF-539 CNS -63.2%
inactive: NCI-H226 lung 13.6% | HOP-62 NSCLC 15.8% | UACC-257 melanoma 23.8%

O=C(NNc1nc2cc(F)c(F)cc2n2cccc12)c1cnccn1
active: NCI-H460 lung 7.99%
inactive: NCI-H23 lung 34.5% | NCI-H226 lung 45.1% | NCI-H322M lung 35% | HOP-62 NSCLC 24.8% | HOP-92 NSCLC 36.4% | NCI-H522 lung 13.4% | A549/ATCC NSCLC 24.1% | 786-0 renal 30.6% | COLO 205 colon 11.9% | DU-145 prostate 32.7% | K-562 leukemia 15.5% | MALME-3M melanoma 49.7% | MDA-MB-231 breast 44% | SF-268 CNS 32.5% | SF-295 CNS 11.1% | SF-539 CNS 19.9% | UACC-257 melanoma 17.5%

C#Cc1ccc(C(=O)NCc2ccc(/C=C/C(=O)c3nccn3C)cc2)cc1
inactive: NCI-H23 lung 10% | NCI-H226 lung 31.9% | NCI-H322M lung 12.5% | HOP-62 NSCLC 27.5% | NCI-H522 lung 25.9% | A549/ATCC NSCLC 13.4% | 786-0 renal 19.3% | DU-145 prostate 21% | K-562 leukemia 18.8% | MALME-3M melanoma 69.5% | MDA-MB-231 breast 16.1% | SF-268 CNS 13.5% | SF-295 CNS 20.7% | UACC-257 melanoma 67.7%
active: NCI-H460 lung -45.4% | HOP-92 NSCLC -0.611% | SF-539 CNS -17%

COc1ccc(Cn2cc3c(c2-c2cc(OC)c(OC)c(OC)c2)CCc2c(CN4CCCC4)noc2-3)cc1
active: NCI-H23 lung 7.29% | NCI-H460 lung 9.59% | COLO 205 colon 8.39% | SF-539 CNS 0.316%
inactive: NCI-H226 lung 61.7% | NCI-H322M lung 51.8% | HOP-62 NSCLC 33.8% | HOP-92 NSCLC 75.5% | NCI-H522 lung 28.2% | A549/ATCC NSCLC 25.8% | 786-0 renal 47.9% | DU-145 prostate 22.7% | K-562 leukemia 14% | MALME-3M melanoma 19% | MDA-MB-231 breast 36.7% | SF-268 CNS 46.5% | SF-295 CNS 12.1% | UACC-257 melanoma 77%

O=S(=O)(NCCCNc1nccc(-c2[nH]c(-c3ccccc3)nc2-c2ccc(Cl)c(O)c2)n1)c1cccc2ccccc12
inactive: NCI-H23 lung 30.6% | NCI-H226 lung 32.9% | NCI-H322M lung 50.9% | HOP-62 NSCLC 30.9% | NCI-H460 lung 15.5% | HOP-92 NSCLC 51.4% | NCI-H522 lung 25.2% | 786-0 renal 47.9% | COLO 205 colon 93.8% | DU-145 prostate 27.6% | K-562 leukemia 17% | MDA-MB-231 breast 45.9% | SF-268 CNS 46.8% | SF-295 CNS 12.9% | SF-539 CNS 44.8% | UACC-257 melanoma 27%
active: MALME-3M melanoma 6.39% | RXF 393 renal -9.57%
